These results are taken from PubChem BioAssay AID1508635 (National Center for Advancing Translational Sciences (NCATS), 2021).

Records with an inconclusive call do not appear. Active and inactive are the calls of the source. Calls follow the shape of the dose curve; as a rule, active = well fitted inhibition curve with a large enough effect; inconclusive = small, poorly fitted or top-dose-only effect; inactive = no such curve, though single readings can be large or run the other way. Numbered stars: 1 amine (or outer) side, 2 acyl side, 3 side chain; on linkers, the order of the positions; unused ones are H or OH. Square brackets hold non-standard residues; d marks the D form. Peptide text beside a SMILES is read from it. X1 = O=C([C@@H](CC(O)CCl)O[*:1])[*:2]; aIle = CC[C@@H](C)[C@H](N)C(=O)O; NMeV = CN[C@H](C(=O)O)C(C)C; NMeA = CN[C@@H](C)C(=O)O; βAla = NCCC(=O)O

The subject of the assay is zebrafish Abcb4 (ABCB1 homolog). The experiment in a line: qHTS for characterization and localization of zebrafish homologs of the human ABCB1 multidrug transporter: ABCB4 transfected cells. To be noted: CellTiter-Glo viability luminescence, 72 h; series mostly up to 15.2 µM; activity change, negative = inhibition: at the top concentration. An excerpt:
The zebrafish has emerged as a potential model to study the blood-brain barrier (BBB) given its similarities with mammalian systems. However, little information has been available with regard to homologous ATP-binding cassette transporters expressed at the zebrafish BBB. Two transporters that are highly expressed at the human BBB are P-glycoprotein (P-gp, encoded by the ABCB1 gene) and ABCG2 (encoded by the ABCG2 gene). In this study, we focus on characterization of P-gp homologs in the zebrafish, which has two genes that are homologous to human ABCB1 - abcb4 and abcb5. We generated stably-transfected cell lines to determine their substrate specificities. […] Zebrafish abcb4 also colocalized with claudin 5 expression in brain endothelial cells.
A high-throughput screen was performed as previously described on empty vector transfected cells, P-gp-overexpressing MDR-19 cells and cells transfected with full-length zebrafish abcb4 (ZF Abcb4) or abcb5 (ZF Abcb5). Briefly, cells were plated into 1536-well plates at a density of 500 cells/well in 5 uL media. P-gp substrate compounds (approximately 90) selected from our previous study were then added at varying concentrations using a 1536-head pin tool (Kalypsis, San Diego, CA) and plates were incubated at 37C in 5% CO2 for 72 h. CellTiter-Glo reagent (Promega) was dispensed into the wells, incubated for 5 min and luminescence was read on a ViewLux instrument (Perkin-Elmer).
Cytotoxic compounds were defined as those that yielded a curve class of -1.1, -1.2, -2.1, -2.2, -2.3, or -2.4, a maximum response of >50% and an AC50 of < 10 uM. All compounds from screening analysis were tested in Vector (empty vector control), MDR-19 (P-gp overexpressing), zebrafish abcb4 (ZF Abcb4) and abcb5 (ZF Abcb5) expression cell lines.
1. Tobie D Lee, Olivia W Lee, Kyle R Brimacombe, Lu Chen, Rajarshi Guha, Sabrina Lusvarghi, Bethilehem G Tebase, Carleen Klumpp-Thomas, Robert W Robey, Suresh V Ambudkar, Min Shen, Michael M Gottesman, Matthew D Hall. A High-Throughput Screen of a Library of Therapeutics Identifies Cytotoxic Substrates of P-glycoprotein. […]
Take `C=CCON=C(C[C@H]1O[C@@H]2O[C@]3(C)CC[C@@H]4[C@H](C)CC[C@@H]([C@H]1C)[C@@]24OO3)[C@H]1O[C@@H]2O[C@]3(C)CC[C@H]4[C@H](C)CC[C@@H]([C@@H]1C)[C@@]24OO3`: the Potency is 1.87 µM (active). On to `CC[C@@H](C)[C@@H]1NC(=O)[C@@H]2CCCN2C(=O)[C@@H](CC(O)CCl)OC(=O)CCNC(=O)[C@H](C)N(C)C(=O)[C@H](C(C)C)N(C)C1=O` (stereo partly drawn) (cyclo([NMeA][βAla][X1]P[aIle][NMeV])), for which the “activity change, negative = inhibition” value was -14.4% (inactive).

With `C[C@@H]1[C@@H](CC(C[C@H]2O[C@@H]3O[C@]4(C)CC[C@@H]5[C@H](C)CC[C@@H]([C@H]2C)[C@@]35OO4)C[S+](=O)([O-])c2ccc(COC(=O)N(C)C)cc2)O[C@@H]2O[C@]3(C)CC[C@H]4[C@H](C)CC[C@@H]1[C@@]24OO3` (stereo partly drawn), the Potency was 2.35 µM (active).
